CYP2C19 inhib = inhibitors of human CYP2C19; 96,000 compounds, 21% hits; inhibition, % at 5 µM; AID 778; P33261; CYP2C19 Supersomes, luciferin-H EGE luminescence, 30 min;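 active = CYP2C19 inhibition above a set limit at 5 µM in the primary screen, cut at about 50% in these data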;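 also: plate controls were negative control wells for no effect and 2.5 mM tranylcypromine positive control for full effect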
CYP2C9 activ = increases human cytochrome P450 2C9 activity. P11712. recombinant CYP2C9, luciferin-H conversion, luminescence; active compounds read high; factor 1 = untreated enzyme, 0 = blocked. 96,000 compounds, 1.4% hits. activation factor at 5 µM. AID 1024;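 active = activation factor of 2 or more for CYP2C9 at a 5 µM dose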;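 also: 0 = sulfaphenazole-blocked wells and 1 = vehicle-only wells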
Target sequence (P11712 whole entry, looked up): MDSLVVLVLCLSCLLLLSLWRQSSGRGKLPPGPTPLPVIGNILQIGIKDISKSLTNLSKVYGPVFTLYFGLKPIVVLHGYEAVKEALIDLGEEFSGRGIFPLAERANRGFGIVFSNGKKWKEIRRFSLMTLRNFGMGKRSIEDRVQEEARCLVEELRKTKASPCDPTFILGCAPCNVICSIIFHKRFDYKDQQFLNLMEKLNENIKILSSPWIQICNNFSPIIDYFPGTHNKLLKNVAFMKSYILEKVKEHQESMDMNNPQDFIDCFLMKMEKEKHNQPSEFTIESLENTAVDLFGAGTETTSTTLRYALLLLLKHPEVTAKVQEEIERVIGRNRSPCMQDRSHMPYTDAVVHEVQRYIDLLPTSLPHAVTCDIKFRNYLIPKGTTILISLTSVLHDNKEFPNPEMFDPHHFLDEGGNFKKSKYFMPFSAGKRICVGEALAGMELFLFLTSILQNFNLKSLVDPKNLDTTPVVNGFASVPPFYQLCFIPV
CYP2C19 activ = cytochrome P450 2C19 (human) activation. P33261. recombinant CYP2C19, luciferin-H EGE luminescence; active compounds read high; 0 = fully inhibited enzyme, 1 = untreated enzyme. activation factor at 5 µM. 96,000 tested, under 10 active;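 active = activation factor of at least 2 at 5 µM in the primary screen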;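 also: 0 = wells with 2.5 mM tranylcypromine and 1 = vehicle-only wells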
Measles CPE = protection of cells from measles virus; Measles virus-infected cells, CPE protection, absorbance; protection (pct of control), % at 4 µM; 140,000 compounds, 1.5% hits; AID 841; in the data active = protection mostly above about 24%, no sharp cut-off; inactive = mostly below about 26%
CYP2C9 inh = inhibitors of human CYP2C9 | inhibition, % at 5 µM | CYP2C9 Supersomes, luciferin-H conversion, luminescence | 96,000 compounds, 20% hits | P11712;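 active = blocking of liver enzyme CYP2C9 beyond about 50% at 5 µM, limit read from the data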
* hit, by the source's call; · = no result shown. Sampled rows, rich in hits. Any-hit rate of the full collection: about 22%.

SMILES | CYP2C19 inhib | CYP2C9 activ | CYP2C19 activ | Measles CPE | CYP2C9 inh
COCCCN1CN(S(=O)(=O)c2ccc(Cl)cc2)c2nc3ccccc3nc21 | 98.3* | 0 | 0 | 10.9 | 99.4*
O=C(C1CC1)N1CCN(C(c2ccccc2)c2ccccc2)CC1 | 93.2* | 0.3 | 0.1 | 14.8 | 69.2*
CC(C)NC(=O)C(=O)NC1CCCCCC1 | 12.9 | 1.1 | 0.9 | 3.2 | -6.2
COc1ccc(OCC(=O)Nc2cccc(-c3nc4ccccc4o3)c2)cc1 | 38.1 | 0.7 | 0.6 | 11.9 | 34.2
O=C(CNC1CCCCCC1)Nc1ccc(S(=O)(=O)NC2CC2)cc1 | 25.4 | 0.7 | 0.7 | 1.6 | 29.3
CCOC(=O)C1=C(C)NC(=O)NC1c1cccc(O)c1 (centres undefined) | 3.3 | 0.9 | 1 | 5.4 | 5.7
CCc1nc(SCC(=O)NCCc2ccc(OC)c(OC)c2)c2c(=O)n(C)c(=O)n(C)c2n1 | -2.7 | 1 | 1 | 4.8 | -2.6
Cc1nn(C)c(C(=O)N/N=C/c2cccc3ccccc23)c1Cl | · | · | · | 4.8 | ·
CCC(CC)COC(=O)C(C#N)c1nc2ccccc2nc1N1CCN(CC)CC1 (centres undefined) | 81.9* | 0.4 | 0.2 | 1.9 | 64.2*
O=C(N1CCN(c2cccc(Cl)c2)CC1)C1(S(=O)(=O)c2ccc(Cl)cc2)CC1 | 56.7* | 0.8 | 0.4 | 4.0 | 22.4
CC1CCN(C(=O)c2ccc3c(c2NCCO)C(=O)c2ccccc2C3=O)CC1 | 81.1* | 0.8 | 0.2 | 8.8 | 23.5
Cc1ccc(C(=O)Nc2ccc3c(c2)OCO3)cc1 | 37.6 | 0.7 | 0.6 | 4.1 | 26.7
CC(C)NS(=O)(=O)c1ccc(OCC(=O)NCc2cccnc2)cc1 | 9.9 | 0.5 | 0.9 | 34.2 | 45.3
CCN(CC)c1ccc(-n2c(C)c(C(C)=O)c(C(C)=O)c2C)cc1 | 67.2* | 0.2 | 0.3 | 5.5 | 79.7*
O=C(C1CC1)N1CCN=C1SCc1ccccc1 | 83.0* | 0.8 | 0.2 | 41.0* | 16.3
Cc1nc(SCC(=O)c2ccc(F)cc2)c([N+](=O)[O-])[nH]1 | 27.7 | 0.7 | 0.7 | 3.9 | 34.3
CCOC(=O)CNc1c(-c2ccccc2)nc2ccc(Cl)cn12 | 57.5* | 0.5 | 0.4 | 18.8 | 49.8
CC(C(=O)N1CCOCC1)N1C(=O)C2C3CC(C(Br)C3Br)C2C1=O (centres undefined) | · | · | · | 1.1 | ·
COC(=O)c1ccc(C(=O)OC)c(NC(=O)CCc2ccc(C)o2)c1 | 50.8* | 0.6 | 0.5 | 26.5 | 37.1
CCn1c(CNC(=O)c2ccco2)nnc1SCC(=O)Nc1cc(C(F)(F)F)ccc1Cl | 31.7 | 1 | 0.7 | 2.6 | 1.5
COc1ccc(C)cc1N(C(=O)c1ccccc1F)c1nc2ccccc2s1 | · | · | · | 11.6 | ·
COc1ccc(CCNC(=O)CCSc2nc(-c3ccco3)cc(C(F)(F)F)n2)cc1OC | 87.5* | 0.1 | 0.1 | 3.5 | 90.7*
CCCN1C(=O)c2ccc(C(=O)Nc3cc(C)on3)cc2C1=O | 9.4 | 1 | 0.9 | 1.5 | -2.8
COc1ccccc1C(=O)Nc1ccc2c(c1)OCO2 | 89.8* | 0.9 | 0.1 | 12.7 | 14.3
COc1ccc(S(=O)(=O)N2CCOCC2)c(Cl)c1Cl | 70.2* | 4* | 0.3 | 2.6 | -304.2
SMILES | CYP2C19 inhib | CYP2C9 activ | CYP2C19 activ | Measles CPE | CYP2C9 inh
Cc1ccc(C)c(NC(=O)CCn2nc(C)cc2C)c1 | 11.2 | 1.2 | 0.9 | 1.9 | -15.9
Clc1ccccc1-c1nn2c(COc3ccccc3)nnc2s1 | 94.9* | 0.2 | 0.1 | 3.3 | 81.6*
CC(C)n1c(SCCCc2ccccc2)nc2c1c(=O)[nH]c(=O)n2C | 24.2 | 0.8 | 0.8 | 23.6 | 21.4
Cc1c(Br)c(C(=O)NCc2cc3cc(Cl)ccc3[nH]2)nn1C | · | · | · | 1.2 | ·
COc1ccc(C(=O)CSc2nnc(CN3CCCCC3)n2-c2ccc(Cl)cc2)cc1OC | · | · | · | 2.2 | ·
O=C(CSCc1ccccc1)N1CCN(c2ccccc2)CC1 | · | · | · | 3.2 | ·
CC1=CC(C)(C)N(S(=O)(=O)c2ccc(C)cc2)c2cc(C)ccc21 | 43.4 | 0.6 | 0.6 | 4.2 | 42.6
CCCN(CCO)Cc1ccc2ccccc2c1 | 51.6* | 1 | 0.5 | 12.4 | 3.6
CC(=O)/C(=N/Nc1ccccc1C)N1CCOCC1 | 17.4 | 1 | 0.8 | 3.8 | -3.0
COc1ccc(CCN(Cc2nc(-c3ccccc3)no2)Cc2nc(-c3ccccc3)no2)cc1OC | 53.7* | 0.1 | 0.5 | 12.7 | 86.1*
O=C(NCc1ccc2c(c1)OCO2)c1ccncc1 | 68.0* | 0.7 | 0.3 | 3.7 | 25.5
Cc1onc(-c2ccccc2Cl)c1C(=O)N1C=CC(C(F)(F)Cl)=NCC1 | 56.0* | 0.7 | 0.4 | 38.8 | 31.9

Screening results deposited in PubChem by several laboratories.
